According to PubChem BioAssay (NCATS):
Several values for one entry are separate records, joined by “and”; a condition that tells them apart may be missing. Equal values may be shown once. Inconclusive results are not listed. Some compounds were tested as several samples or in several runs, with calls that do not always agree. Activity calls are given as the source filed them. Calls come from the whole dose curve; as a rule, active = well fitted inhibition curve with a large enough effect; inconclusive = small, poorly fitted or top-dose-only effect; inactive = flat fitted curve, though single readings scatter.

What was measured:
[1] = test system: CRL-7250; assay: Cytotoxic Profiling of Annotated Libraries Using Quantitative High-Throughput Screening (AID 1296008); settings: Five cell lines viability, CellTiter-Glo ATP luminescence, 48-72 h; max response: stronger effect = lower value; note: potency is the fitted concentration of half-maximal effect; for max response: % is set by controls: 0 for no effect and ±100 for the full control effect
Method in brief: (§1)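 Compounds were pin-transferred onto cells and incubated 48 or 72 hr at 37 degree Celsius, 95% humidity. CellTiter-Glo was added, plates sat 10 min at room temperature, then ATP-coupled luminescence was imaged as the viability read-out.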

[2] = test system: HEK293; assay: as above; settings: Five cell lines viability, CellTiter-Glo ATP luminescence, 48-72 h; max response: stronger effect = lower value
Method in brief: as §1

[3] = test system: HaCat; assay: as above; settings: Five cell lines viability, CellTiter-Glo ATP luminescence, 48-72 h; max response: stronger effect = lower value
Method in brief: as §1

[4] = test system: KB-3-1; assay: as above; settings: Five cell lines viability, CellTiter-Glo ATP luminescence, 48-72 h; max response: stronger effect = lower value
Method in brief: as §1

[5] = test system: NIH3T3; assay: as above; settings: Five cell lines viability, CellTiter-Glo ATP luminescence, 48-72 h; max response: stronger effect = lower value
Method in brief: as §1

[6] = test system: HACAT; assay: qHTS assay to identify novel small-molecules to repurpose for Merkel cell carcinoma treatment (AID 1296009); settings: MCC and control cell lines, CellTiter-Glo viability, 72 h
Method in brief: (§2)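 Cells exposed to NPC (8-point) and MIPE (11-point) compound dilutions for 72 hr at 37 degree celsius; viability read by CellTiter-Glo luminescence, normalized to no-cell and DMSO in-plate controls.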

[7] = test system: HEK293T; assay: as above; settings: MCC and control cell lines, CellTiter-Glo viability, 72 h; at 44.8 µM (top of the series) unless noted
Method in brief: as §2

[8] = test system: MCC-13; assay: as above; settings: MCC and control cell lines, CellTiter-Glo viability, 72 h; series mostly up to 46 µM
Method in brief: as §2

[9] = test system: MCC-26; assay: as above; settings: MCC and control cell lines, CellTiter-Glo viability, 72 h; series mostly up to 46 µM
Method in brief: as §2

[10] = test system: W2; assay: qHTS profiling for inhibitors of Plasmodium falciparum proliferation (AID 504749);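 note: 0% = DMSO vehicle and full inhibition = artemisinin control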; settings: P. falciparum in erythrocytes, SYBR Green DNA, 72 h; series mostly up to 28.7 µM
Method in brief: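 P. falciparum-infected erythrocytes (0.3% parasitemia, 2.5% hematocrit final) were exposed to compounds for 72 h at 37 C in 5% CO2, then lysed with SYBR Green buffer overnight at room temperature; parasite DNA fluorescence was normalized to artemisinin and DMSO controls.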

[11] = at 44.8 µM (top of the series) unless noted
Note: nearly all actives have a fitted effect of over 60% in size.

Cc1ccccc1C(C(=O)NC1CCCCC1)N(C(=O)CNc1ccc(C#N)cc1)c1cccc(F)c1 (configuration not stated)
inactive: max response [1] 4.34% | outcome [1] | max response [2] -1.85% | outcome [2] | max response [3] -5.11% | outcome [3] | max response [4] 5.31% | outcome [4] | max response [5] -3.8% and -0.279% | outcome [6, 11] | outcome [7] | Potency [8] | Potency [9]

O=C1C(c2c(O)[nH]c3ccccc23)=Nc2ccccc21
inactive: outcome [1] | max response [2] -1.42% | outcome [3] | outcome [4] | max response [5] 2.3% | outcome [5] | outcome ([6]; at 17.4 µM (top of the series)) | outcome ([6]; at 44.8 µM (top of the series)) | Potency [8] | Potency [9]

COC(=O)N1CCN(Cc2cccc(NC(=O)Nc3ccc(C)nc3)c2F)CC1
inactive: max response [1] -17.2% | outcome [1] | max response [3] 3.64% and 2.27% | max response [4] -23.5% | max response [5] -1.49% | outcome [5] | Potency [8] | Potency [9]

O=C(c1ccc(C(=O)N2CCC(N3CCCC3)CC2)c(Nc2ccccc2)c1)N1CCC(N2CCCC2)CC1
inactive: max response [1] -2.66% and 0.948% | max response [2] -1.83% and -8.97% | outcome [3] | max response [4] -1.29% and -4.53% | max response [5] -1.45% | outcome [5] | outcome [6, 11] | Potency [8] | Potency [9]

CCN1CCN(c2ccc(Nc3cc(N(C)C(=O)Nc4c(Cl)c(OC)cc(OC)c4Cl)ncn3)cc2)CC1
inactive: max response [3] 4.46% | max response [4] 8.02% | outcome [5] | Potency [8] | Potency [9]
active: Potency [1] 7.31 µM | Potency [2] 16.4 µM | Potency [3] 8.2 µM | Potency [4] 23.1 µM

Cc1cnc(-c2cc(N3CCN(C(=O)CCS(C)(=O)=O)CC3)ncc2Cl)c(C)c1
inactive: max response [1] 2.67% | outcome [1] | max response [2] 2.19% | outcome [2] | outcome [3] | max response [4] 3.56% and 2.16% | outcome [5] | outcome [6, 11] | outcome [7] | Potency [8] | Potency [9]

Cn1c(=O)c(-c2c(Cl)cccc2Cl)cc2cnc(Nc3cccc(C(=O)O)c3)nc21
inactive: max response [2] -22.7% | outcome [3] | outcome [4] | max response [5] 3.27% | outcome [5] | outcome [6, 11] | Potency [8] | Potency [9]
active: Potency [1] 1.16 µM | Potency [2] 2.31 µM | Potency [4] 4.61 µM

CC1CNc2c(cccc2S(=O)(=O)N[C@@H](CCCN=C(N)N)C(=O)N2CC[C@@H](C)C[C@@H]2C(=O)O)C1 (some centres not stated)
inactive: outcome [1] | outcome [2] | outcome [3] | max response [4] 9.69% | max response [5] -2.95% | outcome [6, 11] | outcome [7] | Potency [8] | Potency [9]

Nc1[nH]nc2nnc(-c3c(-c4ccccc4)nn4ccccc34)cc12
inactive: outcome [1] | max response [2] 2.02% and -4.98% | outcome [3] | outcome [4] | outcome [5] | outcome [6, 11] | Potency [8] | Potency [9]

N#Cc1c(N(CC(=O)O)CC(=O)O)sc(C(=O)O)c1CC(=O)O
inactive: Potency [10] | outcome [1] | outcome [2] | outcome [3] | max response [4] -1.51% | max response [5] -3.52% | outcome [6, 11] | outcome [7] | Potency [8] | Potency [9]

Cc1ccc2c(=O)c3cccc(CC(=O)O)c3oc2c1C
inactive: max response [1] -6.92% | outcome [2] | max response [3] -14.4% | outcome [4] | outcome [5] | outcome [7] | Potency [8] | Potency [9]

C[C@H](CCC(=O)O)[C@H]1CC[C@H]2[C@H]3[C@@H](CC[C@]12C)[C@@]1(C)CC[C@@H](O)C[C@H]1C[C@@H]3O
inactive: max response [1] -2.21% | outcome [2] | outcome [3] | max response [4] 0.163% | max response [5] -1.17% | outcome [6, 11] | outcome [7] | Potency [8] | Potency [9]

Nc1ncnc2c1ncn2[C@@H]1O[C@H](CO)[C@@H](O)[C@@H]1O
inactive: outcome [1] | max response [2] -0.764% | outcome [3] | outcome [4] | max response [5] 3.26% | outcome [6, 11] | Potency [8] | Potency [9]

N#CC(c1ccc(Cl)cc1)c1c(Cl)cc(-n2ncc(=O)[nH]c2=O)cc1Cl (configuration not stated)
inactive: Potency [10] | max response [1] -3.43% | max response [2] -4.97% | outcome [3] | max response [4] 0.338% | max response [5] -0.315% | outcome [6, 11] | Potency [8] | Potency [9]

C=CC[N+]1([C@H]2C[C@H]3[C@@H]4CC[C@H]5C[C@H](O)[C@@H](N6CCOCC6)C[C@]5(C)[C@@H]4CC[C@]3(C)[C@H]2OC(C)=O)CCCC1
inactive: outcome [1] | max response [2] -1.88% | outcome [3] | max response [4] 8.47% | max response [5] 4.84% | outcome [6, 11] | Potency [8] | Potency [9]

CC1(C)[C@H]2CC[C@]3(C)[C@@H](C(=O)C=C4[C@@H]5C[C@@](C)(C(=O)O)CC[C@]5(C)CC[C@]43C)[C@@]2(C)CC[C@@H]1O
inactive: outcome [1] | max response [2] -1.55% | outcome [3] | max response [4] 1.07% | max response [5] -8.32% | outcome [6, 11] | Potency [8] | Potency [9]

C=C1c2cccc(O)c2C(O)=C2C(=O)[C@@]3(O)C(O)=C(C(N)=O)C(=O)[C@@H](N(C)C)[C@@H]3[C@@H](O)[C@H]12
inactive: max response [1] -8.75% | max response [2] 0.32% | outcome [3] | max response [4] 1.29% | max response [5] -2.7% | outcome [6, 11] | Potency [8] | Potency [9]

CC=C(C(=CC)c1ccc(O)cc1)c1ccc(O)cc1
inactive: max response [1] -2.03% | max response [2] -14% | outcome [3] | max response [4] -8.73% | max response [5] -13.5% | outcome [6, 11] | Potency [8] | Potency [9]

CCOC(=O)[C@@H](N)CCC(=O)N[C@@H](CSCc1ccccc1)C(=O)N[C@@H](C(=O)OCC)c1ccccc1
inactive: outcome [1] | max response [2] -7.26% | outcome [3] | max response [4] -0.167% | max response [5] 1.31% | outcome [6, 11] | Potency [8] | Potency [9]

CCCCCCCCCCCCCCCC(=O)O[C@H]1[C@@H](O)[C@@H](O)[C@@H]([C@H](NC(=O)[C@@H]2C[C@@H](CCC)CN2C)[C@H](C)Cl)O[C@@H]1SC
inactive: outcome [1] | max response [2] -29.9% | outcome [3] | outcome [4] | outcome [5] | outcome [6, 11] | Potency [8] | Potency [9]

O=C(O)C1=CO[C@@H](O[C@@H]2O[C@H](CO)[C@H](O)[C@H](O)[C@H]2O)[C@@H]2C(CO)=CC[C@H]12
inactive: max response [1] 1.58% | outcome [2] | max response [3] -0.469% | max response [4] 7.89% | max response [5] -17.7% | outcome [7] | Potency [8] | Potency [9]

CC1C(=O)OC2C(O)C34C5CC(C(C)(C)C)C36C(OC(=O)C6O)OC4(C(=O)O5)C12O (configuration not stated)
inactive: outcome [1] | max response [2] -2.56% | outcome [3] | outcome [4] | max response [5] -22.7% | outcome [6, 11] | Potency [8] | Potency [9]

CCC[C@@H](NC(=O)[C@@H]1[C@H]2CCC[C@@H]2CN1C(=O)[C@@H](NC(=O)[C@@H](NC(=O)c1cnccn1)C1CCCCC1)C(C)(C)C)C(=O)C(=O)NC1CC1
inactive: outcome [1] | max response [2] -0.244% | outcome [3] | outcome [4] | outcome [5] | outcome [6, 11] | Potency [8] | Potency [9]

CN(C)CCN(Cc1ccc(Cl)cc1)c1ccccn1
inactive: max response [1] 4.38% | max response [2] -16.3% | outcome [3] | max response [4] -16.5% and 0.769% | max response [5] -1.04% | outcome [6, 11] | Potency [8] | Potency [9]

CN[C@@H]1[C@@H](O)[C@@H](O[C@@H]2[C@@H](O)[C@H](O[C@H]3O[C@H](CN)[C@@H](O)[C@H](O)[C@@H]3O)[C@@H](N)C[C@@H]2NC(=O)[C@@H](O)CN)OC[C@]1(C)O
inactive: outcome [1] | max response [2] 3.66% | outcome [3] | max response [4] 1.73% | outcome [5] | outcome [6, 11] | Potency [8] | Potency [9]

COc1ccc(-c2cc(=O)c3c(O)cc(O[C@@H]4O[C@H](CO[C@@H]5O[C@@H](C)[C@H](O)[C@@H](O)[C@@H]5O)[C@@H](O)[C@H](O)[C@@H]4O)cc3o2)cc1O
inactive: max response [1] -4.94% | outcome [2] | outcome [3] | max response [4] -0.879% | outcome [5] | outcome [6, 11] | outcome [7] | Potency [8] | Potency [9]

COc1cc2ncn(-c3cc(OCc4ccccc4S(C)(=O)=O)c(C#N)s3)c2cc1OC
inactive: max response [1] 0.002% | max response [2] -13.3% | outcome [3] | max response [4] -2.12% | max response [5] -0.819% | outcome [6, 11] | Potency [8] | Potency [9]

CCOC(=O)[C@H]1O[C@H]1C(=O)N[C@@H](CC(C)C)C(=O)NCCC(C)C
inactive: max response [1] -2.98% | outcome [2] | max response [3] -0.586% | max response [4] 0.158% | max response [5] 1.05% | outcome [7] | Potency [8] | Potency [9]

CCNC(=O)[C@H]1O[C@@H](n2cnc3c(N)nc(NCCc4ccc(CCC(=O)O)cc4)nc32)[C@H](O)[C@H]1O
inactive: max response [1] 4.93% | outcome [2] | max response [3] -10.6% | max response [4] -0.875% | outcome [5] | outcome [7] | Potency [8] | Potency [9]

OC[C@H]1O[C@@H](Oc2ccc(O)cc2)[C@H](O)[C@@H](O)[C@H]1O
inactive: max response [1] -2.9% | max response [2] 3.31% | outcome [3] | outcome [4] | outcome [5] | outcome [6, 11] | Potency [8] | Potency [9]

NC(N)=Nc1nc(CSCCC(N)=NS(N)(=O)=O)cs1
inactive: max response [1] -0.357% | max response [2] -1.73% | outcome [3] | max response [4] 6.28% | outcome [5] | outcome [6, 11] | Potency [8] | Potency [9]

Cc1cc2nc3c(=O)[nH]c(=O)nc-3n(CC(O)C(O)C(O)CO)c2cc1C (configuration not stated)
inactive: outcome [1] | max response [2] -3.68% | outcome [3] | max response [4] 9.48% | outcome [5] | outcome [6, 11] | Potency [8] | Potency [9]
